Bioassay records deposited in PubChem by National Center for Advancing Translational Sciences (NCATS).
This is a sample that favours compounds with a hit; in the whole collection about 11% have one here.
Pf growth 48h: inhibits P. falciparum growth in the first generation, 48 h; 310,000 compounds, 5.9% hits; AID 504832; P. falciparum luciferase growth in erythrocytes, 48 h; Potency, µM (top dose mostly 28.7 µM), inactives show top-dose activity change, negative = inhibition, actives largely listed as inhibitors
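Growth was read as firefly luciferase luminescence after a 48 h, 37 C, 5% CO2 exposure of compounds to reporter-bearing P. falciparum cultures (0.1% parasitemia, 2% hematocrit final) in Albumax-supplemented RPMI 1640.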
Pf growth 96h: P. falciparum growth inhibition at 96 hours | 320,000 compounds, 6.9% hits | Potency, µM (highest dose often 28.7 µM), without a hit: at the top dose activity change, negative = inhibition, actives largely listed as inhibitors | P. falciparum luciferase reporter growth, 96 h | AID 504834
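Compounds incubated with erythrocytes infected by luciferase-expressing P. falciparum (2% hematocrit, 0.05% parasitemia final) for 96 hours, 37 C in 5% CO2. Growth inhibition scored as decreased luciferase luminescence.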
AMA1 RON2 block: inhibitors of Plasmodium falciparum AMA1-RON2 interaction; AlphaScreen AMA1-biotinylated RON2 peptide binding; Potency, µM (highest dose often 58.2 µM), without a hit: at the highest dose activity change, negative = inhibition, actives largely listed as inhibitors; 360,000 compounds, 0.2% hits;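 also: 0% = vehicle wells and -100% = peptide control; nearly all actives have a fitted effect of over 45% in size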
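AMA1 (3D7) with his tag at 25 nM final met compounds first, then biotinylated RON2 peptide at 25 nM; detection used donor plus acceptor beads, 10 µg/mL apiece, read by AlphaScreen after 30 min at room temperature.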
HCV inhibitor: inhibitors of hepatitis C virus infection. Huh7.5.1 HCVcc-Cre infection, luciferase reporter, 44 h. Potency, µM (titrated, usually from 41.8 µM), inactives show at the highest dose activity change, negative = inhibition, most hits filed as inhibitors. 340,000 compounds, 3.4% hits. AID 651820
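Compounds are dispensed onto cells plated 4 h earlier at 1,000 per well, with HCVcc-Cre virus (about 0.5 moi) added next. Following 44 h of culture, luminescent signal is measured for 15 sec after 15 min with substrate at room temperature.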
Numbers without * were called inactive; ! = a repeat was not active; [ ] = another dose, or the depositor's remark. Calls follow the shape of the dose curve; as a rule, active = well fitted curve in the direction sought with a large enough effect; inconclusive = small, poorly fitted or top-dose-only effect, or another doubt; inactive = no such curve, though single readings can be large; an effect the other way counts as inactive or inconclusive. Unless noted, % is scaled to controls: 0 for no effect and ±100 for the full control effect; potency is read from the fitted curve at half-maximal effect.

CCOC(=O)c1c(NC(=O)C2CCCN(S(=O)(=O)c3ccc(C)cc3)C2)sc2c1CCCC2 (stereo unspecified) was read as Pf growth 48h 14.3%, Pf growth 96h 21.5%, AMA1 RON2 block inconclusive and HCV inhibitor 4.4%.
CCc1cc(C(=O)NC2CCCc3c2cnn3-c2ccc(F)cc2F)no1 (stereo unspecified) was read as AMA1 RON2 block -2.6%.
`CCn1c(SCc2nc3ccccc3[nH]2)nnc1-c1ccccc1OC` gave Pf growth 48h inconclusive, Pf growth 96h 3.7µM*, AMA1 RON2 block -0.6% and HCV inhibitor 5.0%.
COc1ccc(-n2c(SCC(N)=O)nc3sc4c(c3c2=O)CCC4)cc1 was read as Pf growth 48h 7.3%, Pf growth 96h -4.6%, AMA1 RON2 block -11.7% and HCV inhibitor 10µM*.
O=C1CCCN1c1ncc(S(=O)(=O)c2ccc([N+](=O)[O-])cc2)s1 was read as Pf growth 48h inconclusive, Pf growth 96h 4.15µM*, AMA1 RON2 block 5.2% and HCV inhibitor inconclusive.
Screening Cc1ccc(S(=O)(=O)N=Nc2c(O)[nH]c3ccccc23)cc1 returned Pf growth 48h 5.2%, Pf growth 96h 11.7µM*, AMA1 RON2 block -5.3% and HCV inhibitor 4.0%.
CCOC(=O)c1cnc2ccc(C)cc2c1NCCN1CCOCC1 was read as Pf growth 48h 11.7µM*, Pf growth 96h 13.8%, AMA1 RON2 block -6.2% and HCV inhibitor -19.7%.
`CCN1CCN(c2cc(C)c3cc(NC(=S)N(CC)CC)ccc3n2)CC1` gave Pf growth 48h 13.1µM*, Pf growth 96h 66.3%, AMA1 RON2 block -3.9% and HCV inhibitor inconclusive.
COc1cc(/C=C(/C#N)c2ccc(F)cc2)ccc1Oc1ccc([N+](=O)[O-])cn1 was read as Pf growth 48h 4.65µM*, Pf growth 96h -16.8%, AMA1 RON2 block -26.5% and HCV inhibitor 2.51µM*.
Screening CN1CCN(C(=O)COCc2cc(-c3ccc4c(c3)OCO4)on2)CC1 returned Pf growth 48h 32.0%, Pf growth 96h -11.0%, AMA1 RON2 block 1.7% and HCV inhibitor 11.5%.
Cc1cccn2c(=O)c3cc(C(=O)NC4CCCC4)c(=N)n(C4CCCCC4)c3nc12 was read as Pf growth 48h 17.0%, Pf growth 96h inconclusive, AMA1 RON2 block 5.3% and HCV inhibitor -25.2%.
O=C(N/N=C1\CC2CC=CC12)c1ccccc1Cl (stereo unspecified) was read as Pf growth 48h -15.1%, Pf growth 96h 13.9%, AMA1 RON2 block 25.1% and HCV inhibitor 14.5%.
Screening CC(=O)c1c[nH]c(C(=O)NC2CCCCCC2)c1 returned Pf growth 48h 5.0%, Pf growth 96h inconclusive, AMA1 RON2 block -0.2% and HCV inhibitor 7.7%.
Screening CCC(=O)Nc1ccc(OCC2CCCO2)cc1 (stereo unspecified) returned Pf growth 48h 41.1%, Pf growth 96h 11.7µM*, AMA1 RON2 block 12.7% and HCV inhibitor 5.8%.
`COc1cc(C(=O)NCC(=O)NCC(c2ccco2)N2CCCCC2)cc(OC)c1OC` (stereo unspecified) gave Pf growth 48h inconclusive, Pf growth 96h 3.29µM*, AMA1 RON2 block 6.4% and HCV inhibitor 0.4%.
`Cn1c(SCC(=O)Nc2ccc(N3CCOCC3)c(Cl)c2)nnc1C(O)c1ccccc1` (stereo unspecified) gave Pf growth 48h inconclusive, Pf growth 96h 20.9%, AMA1 RON2 block -6.4% and HCV inhibitor -4.4%.
`O=C(CCN1C(=O)C2C3CCC(C3)C2C1=O)OCC(=O)c1ccc(Cl)cc1` (stereo unspecified) gave Pf growth 48h 10.3%, Pf growth 96h -14.3%, AMA1 RON2 block -0.3% and HCV inhibitor 16.2%.
`COC(=O)c1ccc(CN2CCc3ccccc32)cc1` gave Pf growth 48h -11.9%, Pf growth 96h 0.0%, AMA1 RON2 block inconclusive and HCV inhibitor 18.6%.
`COc1ccc(OC)c(NC(=O)COC(=O)CCc2ccc(S(=O)(=O)N3CCOCC3)cc2)c1` gave AMA1 RON2 block 2.9% and HCV inhibitor 4.8%.
Screening Cc1nn(C)c(C)c1CN(C)C(=O)c1cnn2c1NC(c1ccccc1)CC2C(F)(F)F (stereo unspecified) returned Pf growth 96h inactive, AMA1 RON2 block -9.2% and HCV inhibitor -9.9%.
CC(C)(C)C(=O)Nc1ccc(C(=O)NNC(=O)c2ccccc2)cc1 was read as Pf growth 48h 46.5%, Pf growth 96h 13.1µM*, AMA1 RON2 block 1.3% and HCV inhibitor -12.0%.
